# Screening results (PubChem BioAssay)
# ATXN2 expr inh = ATXN2 expression inhibition; HEK-293 ATXN2-luciferase reporter, luminescence, 24 h; 360,000 compounds, 0.72% hits; AID 1745845; Potency, µM (series often up to 57 µM), without a hit: at the highest dose activity change, negative = inhibition, usual class: inhibitors; further: on the % scale 0 is the no-effect control and ±100 the full control effect; nearly all actives have a fitted effect of over 55% in size
#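 qHTS (up to 57 uM final) was run with 24 h compound exposure of reporter cells at 37 °C. Each well was multiplexed: SteadyGlo luminescence measured ATXN2-luciferase expression after a fluorogenic Gly-Phe-AFC viability readout (25 uM final).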
# TDP1 cell noCPT = qHTS for Inhibitors of human tyrosyl-DNA phosphodiesterase 1 (TDP1): qHTS in cells in absence of CPT; DT40 Tdp1-/- hTDP1 cells, no CPT, ATP luminescence, 48 h; Potency, µM (highest dose often 46.2 µM), inactives show top-dose activity change, negative = growth inhibition, actives largely listed as inhibitors; 420,000 compounds, 15% hits; AID 686978, 2013; further: on the % scale 0 is the no-effect control and ±100 the full control effect; nearly all actives have a fitted effect of over 55% in size
#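 Cells were dispensed at 400 per well, compounds added by pin tool, plates incubated ≥48 hr at 37 °C, then CellTiter-Glo added for 30 min at room temperature before luminescence reading. Line: DT40 Tdp1-/- complemented with hTDP1; camptothecin omitted.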
# S2 tox = viability counter-screen for ATXN expression inhibitors. S2 cells (HEK-293 line with an ATXN2-luciferase reporter) viability, CellTiter-Fluor protease fluorescence, 24 h. Potency, µM (doses to about 56.7 µM), actives largely listed as cytotoxic. 400,000 compounds, 0.49% hits. AID 651635; further: nearly all actives have a fitted effect of over 40% in size
# HepG2 tox = kills HepG2 cells in TGF-b inhibitor counter-screen | HepG2 CAGA-GFP viability, ATP luminescence, 18 h | Potency, µM (doses to about 46.1 µM), for inactives: top-dose activity change, negative = cytotoxicity, most hits filed as cytotoxic | 410,000 compounds, 0.76% hits | AID 588856
#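 HepG2 CAGA-GFP cells (1000/well, DMEM with 1% FBS) received compound, then TGF-beta at 500 pg/mL final, and were incubated 18 hours at 37 degrees C. Viability was read by CellTiter-Glo luminescence. Media-only wells were set as complete cell-killing and DMSO as no toxicity.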
# TGFb SMAD3 inh = TGF-b pathway inhibition; HepG2 CAGA-GFP TGF-b/SMAD3 reporter, GFP fluorescence, 18 h; TGF-beta stimulated, 500 pg/mL final; Potency, µM (doses to about 46.1 µM), without a hit: at the top dose activity, negative = inhibition, hits mostly inhibitors; 410,000 compounds, 1.2% hits; AID 588855; further: on the % scale 0 is the no-effect control and ±100 the full control effect; nearly all actives have a fitted effect of over 65% in size
#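 Cell-based qHTS in HEPG2 carrying a CAGA-GFP Smad reporter; compounds added before 500 pg/mL final TGF-beta, 18 h incubation at 37 degrees C, GFP fluorescence quantified per cell by imaging cytometry.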
# DT40 TDP1 CPT = DT40-hTDP1 cell growth loss with CPT; AID 686979; 420,000 compounds, 12% hits; chicken DT40 Tdp1-/-;hTDP1 cells + 20 nM CPT, ATP luminescence, 48 h; Potency, µM (series often up to 46.2 µM), for the others: at the top dose activity change, negative = growth inhibition, actives largely listed as inhibitors; further: on the % scale 0 is the no-effect control and ±100 the full control effect; nearly all actives have a fitted effect of over 55% in size
#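 Chicken DT40 Tdp1-/- cells complemented with human TDP1, 400 cells/well, exposed to compounds plus 20 nM camptothecin for at least 48 h at 37 C; viability read as ATP content by CellTiter-Glo luminescence.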
# * = called active by the depositor; i = inactive; ? = inconclusive; . = no result shown; [ ] = remark or other dose. A selection: hits, their analogues and other compounds. The true share with any hit is near 17%. The call rests on the fitted dose curve; in most records, active means well fitted curve in the direction sought with a large enough effect; inconclusive means small, poorly fitted or top-dose-only effect, or another doubt; inactive means no such curve, though single readings can be large; an effect the other way counts as inactive or inconclusive. Potency means the concentration at half of the fitted maximal effect.
SMILES,ATXN2 expr inh,TDP1 cell noCPT,S2 tox,HepG2 tox,TGFb SMAD3 inh,DT40 TDP1 CPT
Clc1cccc(-c2nc3ccccn3c2Nc2ccc3c(c2)OCCO3)c1,?,8.2µM*,?,-18%,?,?
CCN(CCn1cccn1)C(=O)CCc1nnc(C2(c3ccc(Cl)cc3)CCC2)o1,-37%[11.3 µM],-2%,i,5%,-7%,-6%
CCN(CC)c1ccc(C2C(C(=O)Nc3ccccc3C)=C(C)Nc3ncnn32)cc1 (stereo not given),-2%,-24%,i,-32%,3%,0%
COC(=O)c1ccc(Cl)c(NC(=O)NC23CC4CC(CC(C4)C2)C3)c1,-14%,18µM*,i,-14%,6%,23µM*
O=C(NC(=S)N1CCCCC1CO)C12CC3CC(CC(C3)C1)C2 (stereo not given),-5%,0%,i,-2%,11%,-27%
Oc1ccc(-c2nc3ccc4ccccc4c3c3c2CCC3)cc1O,-35%,?,i,25µM*,0%,?
O=C(c1ccccc1Cl)N1CCNCC1,8%,0%,i,0%,-20%,4%
CC1Cc2ccccc2N1C(=O)CCS(=O)(=O)c1ccc2c(c1)NC(=O)CS2 (stereo not given),5%,?,i,-3%,0%,23µM*
CC1CCCCN1Cc1nc2c(c(=O)n(C)c(=O)n2C)n1Cc1c(F)cccc1Cl (stereo not given),-2%,10µM*,i,-12%,-7%,7.3µM*
O=C1NC(=S)N/C1=C\c1ccc(N2CCOCC2)cc1,.,?,i,1%,-3%,16µM*
CCCCN(CCCC)CCCNC(=O)c1ccc2nc(N3CCCCC3)sc2c1,25%,23µM*,i,6%,37%,?
CCN(CC)CCNC(=O)C1CCN(c2cc(C)nc3c(-c4ccc(Cl)cc4)c(C)nn23)CC1,-11%,4.1µM*,i,-15%,-11%,3.7µM*
O=C(Nc1ccc(Cl)cc1)NC1CCCCC1Cc1ccco1 (stereo not given),?,18µM*,?,-53%,-9%,?
COc1ccccc1N1CCN(Cc2cc(COC(C)C)c3cccnc3c2O)CC1,.,4.6µM*,.,2.8µM*,2.2µM*,4.6µM*
COc1ccc(C(C(=O)NC2CCCC2)N(Cc2cccs2)C(=O)c2ccn[nH]2)cc1OC (stereo not given),-12%[11.3 µM],-2%,i,10%,27%,-3%
COC(=O)[C@@]1(Cc2ccc(F)cc2)[C@H]2c3cc(C(=O)N(C)C)n(CCF)c3C[C@H]2CN1C(=O)c1ccccc1,-12%,?,i,.,.,?
COc1ccc(C)cc1NC(=O)Cn1c(=O)oc2cc(S(=O)(=O)NCc3ccccc3)ccc21,.,15µM*,.,-18%,?,16µM*
FC(F)(F)c1ccccc1-c1nccc(NCCN2CCOCC2)n1,.,5%,.,.,.,7%
Cn1nc(C(C)(C)C)cc1C(=O)N1CCCC(C)(C(=O)NS(=O)(=O)C2CC2)C1 (stereo not given),7%,6.5µM*,i,3%,26%,6.5µM*
O=C(C1CCC1)N1CCc2cc(S(=O)(=O)Nc3ccc4c(c3)OCO4)ccc21,-11%,14µM*,i,-17%,-4%,11µM*
COc1ccc(-c2c(C#N)c(SCC(=O)c3cc4ccccc4oc3=O)nc(C)c2C(=O)Nc2ccccc2)cc1,-9%,?,?,-26%,?,?
COc1ccc(S(=O)(=O)N2CCC(C(=O)Nc3nnc(C)s3)CC2)cc1OC,1%,?,i,1%,-2%,-4%
CCOC(=O)c1c(NC(=O)Cn2c(C)nc3ccccc32)sc2c1CCC2,?,12µM*,?,-30%,-10%,21µM*
COc1ccccc1CNc1nc(=S)[nH]c2cc(OC)c(OC)cc12,-6%,?,i,-18%,2%,?
COc1ccc(/C=N/NC(=O)c2nnn(-c3nonc3N)c2-c2cccc(OC)c2)cc1,8%,12%,i,-3%,14%,-4%
SMILES,ATXN2 expr inh,TDP1 cell noCPT,S2 tox,HepG2 tox,TGFb SMAD3 inh,DT40 TDP1 CPT
Cc1ccccc1Cn1nc(C)c(NC(=O)c2sc3ccccc3c2Cl)c1C,-25%,21µM*,i,-28%,-15%,?
O=C(NNc1nc(-c2ccccc2)cs1)c1ccco1,10%,16µM*,i,-4%,?,?
Cc1ccc(SCC(=O)c2c(C)nc3cc(C)ccn23)cc1,21%,?,i,-12%,1%,?
CCOC(=O)/C=c1\s/c(=C\c2ccc(C)cc2)c(=O)n1CC(=O)NCc1ccco1,-8%,?,i,10%,20%,16µM*
O=C(O)c1cccc(Nc2nc(-c3ccccc3)nc3ccccc23)c1,11%,-21%,i,-6%,-29%,7%
CC(=O)O[C@@H](Cc1ccc(O)cc1)C(=O)CC(C)C,18%,-25%,i,.,.,-5%
CCOc1ccc(CCNC(=O)c2cc(-c3ccccc3)c(N3CCOCC3)s2)cc1,2%,29µM*,i,5%,-12%,?
O=C(Nc1ccccc1C(=O)NC(Cc1ccccc1)C(=O)NC1CCCCC1)c1ccccc1 (stereo not given),-16%,26µM*,i,20%,-6%,?
CC(C)CCNC(=O)[C@H](Cc1ccccc1)N1Cc2ccccc2C1=O,9%,-11%,i,-1%,-3%,?
CC(=O)Nc1nc2ccccc2n1Cc1ccc(Cl)cc1,18µM*,?,25µM*,-27%,?,23µM*
Cc1ccc(C(C)C)c(OCCNCCc2ccccc2)c1,-9%,23µM*,?,-106%,?,?
CC1CC(C)CN(CC(=O)c2c[nH]c3ccccc23)C1 (stereo not given),-7%,23µM*,i,-1%,6%,?
COC(=O)c1ccc(CNC(=O)c2cc(COc3cncc(Cl)c3)on2)cc1,3%,?,i,-2%,-1%,?
Cc1cccc(N=C2NC(=O)/C(=C/C=C/c3ccco3)S2)c1C,6%,16µM*,?,1%,?,?
